ATXN viability = Viability Counterscreen for Primary qHTS for Inhibitors of ATXN expression; S2 cells (HEK-293 line with an ATXN2-luciferase reporter) viability, CellTiter-Fluor protease fluorescence, 24 h; Potency, µM (top dose mostly 56.7 µM), usual class: cytotoxic; 400,000 compounds, 0.49% hits; AID 651635, 2014; note: nearly all actives have a fitted effect of over 40% in size
ATXN2 expr inh = Primary qHTS for Inhibitors of ATXN expression | HEK-293 ATXN2-luciferase reporter, luminescence, 24 h | Potency, µM (series often up to 57 µM), most hits filed as inhibitors | 360,000 compounds, 0.72% hits | AID 1745845, 2022; note: nearly all actives have a fitted effect of over 55% in size
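ATXN2-luciferase reporter cells (luciferase flanked by upstream and downstream ATXN2 gene portions) were treated 24 h at 37 °C with compounds at up to 57 uM. SteadyGlo luminescence gave expression; GF-AFC fluorescence gave viability.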
HT1080NT lethal = qHTS for induction of synthetic lethality in tumor cells producing 2HG: qHTS for the HT-1080-NT fibrosarcoma cell line; 360,000 compounds, 1.6% hits; HT-1080-NT fibrosarcoma viability, CellTiter-Glo ATP luminescence, 48 h; AID 686970, 2013; Potency, µM (top dose mostly 46.1 µM), hits mostly cytotoxic;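 note: NT is the 2HG producing partner of a matched IDH1 knockdown line; nearly all actives have a fitted effect of over 55% in size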
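Viability by CellTiter-Glo luminescence after 48 h compound exposure at 37C of HT-1080-NT cells (750/well, RPMI, 5% FBS). % activity scaled between DMSO wells and medium-only wells, then curve-fitted and categorized by curve class.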
HepG2 viability = qHTS for Inhibitors of TGF-b: Cytotox Counterscreen | HepG2 CAGA-GFP viability, ATP luminescence, 18 h | Potency, µM (top dose mostly 46.1 µM), most hits filed as cytotoxic | 410,000 compounds, 0.76% hits | AID 588856, 2011
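CellTiter-Glo luminescence gave cytotoxicity after 18 hours at 37 degrees C. The cells were HepG2 CAGA-GFP in 1% FBS DMEM, stimulated with 500 pg/mL TGF-beta after compound addition. %Activity was normalised to no-cell wells (complete cell-killing) and DMSO (no toxicity), and curves were fitted and classified.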
HT1080 IDH1KD tx = qHTS for induction of synthetic lethality in tumor cells producing 2HG: qHTS for the HT-1080-IDH1KD cell line; HT-1080 IDH1 knockdown viability, ATP luminescence, 48 h; Potency, µM (titrated, usually from 46.1 µM), most hits filed as cytotoxic; 360,000 compounds, 2% hits
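% activity derives from luminescence (CellTiter-Glo), normalised to DMSO and no-cell wells. HT-1080-IDH1KD cells, 750/well, had 48 h compound exposure at 37 °C.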
TGFb SMAD3 inh = qHTS for Inhibitors of TGF-b; HepG2 CAGA-GFP TGF-b/SMAD3 reporter, GFP fluorescence, 18 h; TGF-beta stimulated, 500 pg/mL final; Potency, µM (top dose mostly 46.1 µM), most hits filed as inhibitors; 410,000 compounds, 1.2% hits; AID 588855, 2011; note: nearly all actives have a fitted effect of over 65% in size
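Cell-based qHTS in HEPG2 carrying a CAGA-GFP Smad reporter; compounds added before 500 pg/mL final TGF-beta, 18 h incubation at 37 degrees C, GFP fluorescence quantified per cell by imaging cytometry.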
Hits are given with their value; 0 = inactive; ? = inconclusive; - = no result shown; [ ] = remark or other dose. A selection: hits, their analogues and other compounds. The true share with any hit is near 3.9%. Calls come from the whole dose curve; as a rule, active = well fitted curve in the direction sought with a large enough effect; inconclusive = small, poorly fitted or top-dose-only effect, or another doubt; inactive = no such curve, though single readings can be large; an effect the other way counts as inactive or inconclusive.

SMILES | ATXN viability | ATXN2 expr inh | HT1080NT lethal | HepG2 viability | HT1080 IDH1KD tx | TGFb SMAD3 inh
COc1ccc(C(=O)Nc2ncc(C)s2)cc1S(=O)(=O)N1CCOCC1 | 0 | 0 | 0 | 0 | 0 | 0
COc1cccc(CN2CCC(C(=O)Nc3ccc(-c4cccc(C)c4)cc3)CC2)c1O | ? | ? | ? | 0 | ? | ?
CC(=O)NC(c1ccc(N(C)C)cc1)c1cc(Cl)c2cccnc2c1O (configuration not stated) | 0 | - | ? | 0 | ? | ?
COc1ccc(/C=C2\SC(=O)N(CCNC(=O)C3=COCCO3)C2=O)cc1 | ? | 0 | 7.3µM | 0 | 7.3µM | 0
Cc1ccc(C)c(C(=O)CCC(=O)N2CCN(c3cccc(C(F)(F)F)c3)CC2)c1 | 0 | 0 | 0[9.24 µM] | 0 | 0 | 11µM
Oc1cccc(-c2nc3c4c(ncn3n2)-c2ccccc2CC42CCCC2)c1 | ? | ? | ? | 0 | 11µM | ?
Cc1cc(NC(=O)CSc2nc3c([nH]c4ccccc43)c(=O)n2-c2ccc(Cl)cc2)no1 | 0 | 0 | - | 0 | - | 0
CCOC(=O)CNC(=O)c1cc2c(=O)n3cccc(C)c3nc2n1C | - | - | - | 0 | - | 0
Cc1cc(C)nc(NC(=O)c2ccc(Br)cc2)n1 | 0 | 0 | 0 | 0 | 0 | 0
Cc1cc(NCC2CCCCC2)nc2ccccc12 | 0 | 0 | ? | 0 | 7.31µM | 0
Cc1ccc(NNC(=O)c2ccno2)c(C)c1 | 0 | ? | 5.8µM | 0 | 7.31µM | 0
Clc1ccccc1CNc1ncnc2c1c(-c1ccccc1)cn2-c1ccccc1 | - | - | - | 0 | - | 0
CN(C(=O)CN1CCN(c2cc(-c3ccc(-c4ccccc4)cc3)ncn2)CC1)c1ccccc1 | ? | ? | 15µM | 0 | 13µM | ?
Cc1cccc(C)c1OC(=O)CSc1nnc(-c2cccs2)o1 | - | - | - | 0 | - | ?
O=C1C=C(c2c(O)ccc3ccccc23)c2ccccc2C1=O | - | 15.8µM | 7.31µM | 12.6µM | ? | 2.82µM
CCN1CCCC1CNC(=O)c1cnn(-c2nccc(-c3cccs3)n2)c1C1CC1 (configuration not stated) | 0 | - | - | - | - | -
Cc1cccc(OCC(=O)N/N=C/c2ccc3c(c2)OCO3)c1 | 0 | 0 | 0 | 0 | 0 | 0
Cc1ccccc1OCc1ccc(-c2nc(C#N)c(NCc3cccnc3)o2)o1 | ? | 31.6µM | - | 0 | - | ?
CCC1=NN(C(=O)C(=O)Nc2ccccc2OC)C(O)(C(F)(F)F)C1 (configuration not stated) | 0 | 0 | 2.8µM | 0 | 1.4µM | ?
Cc1[nH]nc(-c2ccc(OCc3cnn(-c4ccccc4)c3)c(C)c2O)c1Oc1ccccc1 | ? | 0 | 21µM | 0 | 16µM | ?
O=C(O)c1cccc(-c2nnn(Cc3ccccc3Cl)n2)c1 | 0 | 11µM | 0 | 0 | 0 | 0
O=C(Nc1nc(-c2ccco2)cs1)c1ccccc1 | 0 | 0 | 0 | 0 | 0 | 0
Cc1ccc(-c2c(C(=O)NCCc3ccc(Cl)cc3)oc(=O)c3ccccc23)cc1 | 0 | 0 | - | 0 | - | 11.2µM
CC(C)(C)OC(=O)NCc1ccc(NC(=O)c2nc[nH]c2C(=O)NCCNC(=O)c2[nH]cnc2C(=O)Nc2ccc(CNC(=O)OC(C)(C)C)cc2)cc1 | ? | 0 | 12µM | 0 | 13µM | 0
FC(F)(F)c1nc(-c2cccs2)ncc1-c1nnnn1-c1ccc(Cl)cc1 | ? | 22.4µM | ? | 0 | ? | 0
SMILES | ATXN viability | ATXN2 expr inh | HT1080NT lethal | HepG2 viability | HT1080 IDH1KD tx | TGFb SMAD3 inh
Cc1ccc(Cl)cc1NC(=O)c1ccc(NC(=O)N2CCSc3ncccc32)cc1 | - | - | - | 0 | - | 0
COc1ccc(C2CC(=O)N(CC(=O)Nc3ccc(C)c(Cl)c3)c3ccccc3S2)cc1OC (configuration not stated) | 0 | 0 | - | 0 | - | 0
CNC[C@H](O)[C@@H](O)[C@H](O)[C@H](O)CO | 0 | 0 | - | - | - | -
COc1cc(NC(=O)CCc2c(C)nn(-c3ccc(N4CCCCC4)nn3)c2C)cc(OC)c1OC | - | - | - | 0 | - | 0
Cn1nc(-c2ccc(Cl)cc2)nc2c(=O)n(C)c(=O)nc1-2 | - | - | - | 1.3µM | - | 1µM
CC(C)(C)c1ccc(-n2ncc3c2CCCC3NC(=O)CN2CCCC2=O)cc1 (configuration not stated) | 0 | 0 | ? | 12.6µM | 0 | 0
CN1[C@@H]2CC[C@H]1CC(NC(=O)n1c(=O)[nH]c3ccccc31)C2 (some centres not stated) | ? | 0 | - | - | - | -
O=S(=O)(Nc1cccnc1)c1cccc(C(F)(F)F)c1 | 0 | 0 | 0 | 0 | 0 | 0

Screening data deposited in PubChem by National Center for Advancing Translational Sciences (NCATS).
